Compound activity (PubChem BioAssay)
Hits are enriched below; roughly 7.9% of the tested compounds scored in any of these assays.
MARV entry inh – inhibitors of Marburg virus binding or cell entry; hit rate 1.8% among 300,000; Potency, µM (top dose mostly 37.8 µM), hits mostly inhibitors; Marburg virus pseudotyped entry inhibition, cell reporter; calls by dose curve; tested in HEK293 cells
HCV inhibitor – blocks hepatitis C virus. Huh7.5.1 HCVcc-Cre infection, luciferase reporter, 44 h. Potency, µM (doses to about 41.8 µM), hits mostly inhibitors. hit rate 3.4% among 340,000; active = well fitted inhibition curve with a large enough effect; inconclusive = small, poorly fitted or top-dose-only effect, or another doubt; inactive = no such curve, though single readings can be large or run the other way
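HCVcc-Cre virus at an moi near 0.5 was added right after compound to cells cultured 4 h from seeding (1,000 cells/well). Luciferase activity was determined 44 h later, 15 min after substrate addition at RT.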
Lassa entry inh – blocks Lassa virus binding to or entry into cells | Lassa virus pseudotype entry inhibition, cell reporter | Potency, µM (doses to about 37.9 µM), actives largely listed as inhibitors | hit rate 1.2% among 300,000; calls by dose curve; tested in HEK293 cells; note: nearly all actives have a fitted effect of over 50% in size
HCMV inh – blocks human cytomegalovirus replication; HFF cells, HCMV-luciferase reporter, 72 h; stronger effect = lower value; activity change, negative = inhibition, % at 57.5 µM; hit rate 4.5% among 410,000; AID 1259415; in the data active = activity change below about -60%; inconclusive = no clear call, values can overlap the other calls; inactive = above about -39%
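Human foreskin fibroblasts infected with luciferase-reporter HCMV at MOI 1 PFU/cell, compounds at two doses. Luciferase measured 72 h post infection; normalized to buffer-only basal and Salinomycin (10uM) controls.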
FMDV inh – foot and mouth disease virus antiviral activity; FMDV antiviral cell-based qHTS; Potency, µM (titrated, usually from 57.9 µM), usual class: inhibitors; hit rate 1.2% among 410,000; calls by dose curve; tested in HEK293T cells; note: read-out not given here; nearly all actives have a fitted effect of over 45% in size
Numbers stand for hits; - = inactive; ? = inconclusive; . = no result given; ! = not confirmed by another sample; [ ] = dose if it differs, or a comment.

SMILES	MARV entry inh	HCV inhibitor	Lassa entry inh	HCMV inh	FMDV inh
COc1cc(=O)n2c(c1C(=O)N(C)Cc1cscn1)CCN(Cc1ccc3c(c1)OCCO3)CC2	.	.	.	.	-
O=C(Nc1ccc(Cc2ccncc2)cc1)c1ccc(Cl)c([N+](=O)[O-])c1	-	-	-	-	28µM
CCOc1ccccc1CNC(=O)c1cc2oc3ccccc3c2n1C	?	?	?	-85	-
O=C(NCc1cccc(F)c1)c1ccc2nc(N3CCCCC3)sc2c1	-	.	.	-	-
CCc1nc2ccc(C(=O)Nc3cccc(OCC(=O)N(C)C)c3)cn2c1N(CCC(C)C)CCN(C)C	.	.	.	-	-
Cc1sc2nc(CN3CCOCC3)nc(Cl)c2c1C	?	-	-	-	-
CCOC(=O)c1c(C)[nH]c(C(=O)OCC(=O)N2c3ccccc3CC2C)c1C (centres undefined)	?	10µM	?	-	?
Cc1cccc(-c2cc3nc4c(c(N5CCC6(CC5)OCCO6)n3n2)CCCC4)c1	?	10µM	-	-	-
CCOC(=O)c1c(C)nc(C)c(C(=O)OCC)c1-c1ccccc1	-	-	-	-	-
CN1C(=O)/C(=C/C=C/c2ccco2)C(=O)NC1=S	.	-	.	-	?
O=C1CCC/C1=c1\s/c(=C\c2cccnc2)c(=O)n1-c1ccccc1	?	-	-	-79	?
O=C1N=C2C=CC=CC2N1C1CCN(CCCC(c2ccc(F)cc2)c2ccc(F)cc2)CC1 (centres undefined)	-	.	.	.	.
Cc1ccc(N=Nc2ccc3ccccc3c2O)cc1	?	-	4.5µM	?	7.9µM
CC(C)C[C@@H](CN1CCCC1CN1C(=S)NC[C@@H]1Cc1ccccc1)N1C[C@H](Cc2ccccc2)N(CC2CCCCC2)C1=S (some centres undefined)	.	.	.	-	-
CC1CCC(C(C)C)C(OC(=O)Cn2c(COc3ccccc3)[n+](C)c3ccccc32)C1 (centres undefined)	?	13µM	?	-100	28µM
COc1ccc(CN(C2CCCC2)S(=O)(=O)c2ccccc2Br)cc1	13µM	.	.	.	.
Cc1cc(NC(=O)CSc2ncc(C(=O)O)n2-c2ccc(F)cc2)no1	.	-	.	-	-
COC(=O)c1sc2ncccc2c1OCc1c(Cl)cccc1Cl	-	-	-	-	-
COCC(=O)N1[C@H](CO)[C@@H]2c3ccccc3N(C(=O)c3ccccc3F)C[C@@H]21	.	.	.	-	.
O=C1NC(=O)C(Cc2ccccc2)(C2CCN(Cc3cccn3-c3cccnc3)CC2)N1 (centres undefined)	.	.	.	.	-
COc1ccc(-c2nc(CN3CCC(C(=O)NCCCOC(C)C)CC3)c(C)o2)cc1OC	-	.	?	-	-
O=S(=O)(c1ccccc1)c1nc(Nc2cccc(O)c2)sc1Cl	?	?	?	-67.1	-
COc1ccc(CN(C)c2ncnc3sccc23)c(OC)c1OC	?	11.2µM	?	?	?
CC(C)=CCN1CCN(CCC2=C(C)CCCC2(C)C)CC1CCO (centres undefined)	.	?	.	-66	-
CCC(=O)NCc1cc(-c2nn(C)c(=O)c3ccccc23)ccc1C	-	-	-	-	-
SMILES	MARV entry inh	HCV inhibitor	Lassa entry inh	HCMV inh	FMDV inh
Cc1cnc(NC(=O)c2nn(C)cc2[N+](=O)[O-])s1	-	?	-	-99	-
CC1=Nc2cc(C(=O)NCCCOC(C)C)ccc2Sc2ccc(C)cc21	?	-	?	-76.3	-
CCN1C(=O)[C@H]2[C@@H](c3ccc(-c4ccc5c(c4)OCO5)c(OC)c3)N[C@@](C)(C(=O)OC)[C@H]2C1=O	.	3.2µM	.	-	-
COc1ccccc1CNC(=O)c1ccc2c(c1)nnn2C1CCCC1	.	.	-	-	-
CC(=O)[C@@]12C3[C@@H](CCN3C(=O)N[C@H]1c1ccccc1)[C@H]2c1ccccc1 (some centres undefined)	-	.	.	.	.
CSc1nnc(C)c(/C=C/Nc2ccc(F)cc2)n1	-	-	-	-	-
COc1cc(C[C@@H](C)[C@@H](C)Cc2ccc(O)c(OC)c2)ccc1O	.	-	.	-	-
O=C(COc1ccccc1F)Nc1ccccc1OCc1cc(=O)n2ccccc2n1	.	.	-	-	-
N[C@H](Cc1ccc(Cl)cc1)C(=O)O	-	.	.	.	-
C[C@@H]1CC2=CCCC2[C@]2(O1)C(=O)Nc1cccc(Br)c12 (some centres undefined)	-	.	.	.	.
COc1ccc2ccccc2c1CN1CCc2nnc(C(NS(C)(=O)=O)C(C)C)n2CC1 (centres undefined)	.	.	.	.	-
CNC(=O)Nc1ccc2snnc2c1	.	-	.	-	-
Cc1ccccc1-c1ccc(C(=O)NCc2ccccc2)o1	-	-[8.37 µM]	?	-	-
OCc1ccccc1SSc1ccccc1CO	-	-	?	-98	-
Cc1ccc(-c2ccc(C(=O)NCc3ccc(Cl)cc3)o2)c2ccccc12	-	-[8.37 µM]	20.6µM	-	-
CC(C)N1C(=O)/C(=C/c2nc3ccccc3c(=O)n2-c2ccccc2)c2ccccc21	?	?	10µM	-105	28µM
COc1cc(NS(=O)(=O)c2ccc(-n3cccn3)cc2)cc(OC)c1	.	.	.	.	-
Cc1ccccc1-c1noc(-c2ccc(NCc3ccco3)c([N+](=O)[O-])c2)n1	-	.	-	-	-
NNC(=O)c1csc(-c2ncc(C(F)(F)F)cc2Cl)n1	-	-	-	-	-
O=C1C=C[C@]23OCC[C@@]2(c2ccccc2)CCCC3=C1	.	.	.	-	.
CN(Cc1cccc2cnccc12)C(=O)c1cc(COc2ccc(F)cc2F)on1	.	8.9µM	.	-60	?
C[C@@H](NC(=O)c1[nH]cnc1C(=O)Nc1nccs1)c1ccccc1	.	-	.	-	-
CC(=O)Nc1cccc(NC(=O)Nc2cccc(Cl)c2C)c1	-	-	-	-71	-
O=C(NCC1CCCO1)C(c1ccc(F)cc1)N(C(=O)Cn1nnc(-c2ccc(F)cc2)n1)c1cccc(O)c1 (centres undefined)	10µM	-	-	?	-
CCOc1ccc(NC(=O)CCS(=O)(=O)c2cccc3nonc23)cc1	?	.	-	-	-
SMILES	MARV entry inh	HCV inhibitor	Lassa entry inh	HCMV inh	FMDV inh
COc1ccc(Cn2c(=N)c(C(=O)NCC3CCCO3)cc3c(=O)n4ccccc4nc32)cc1 (centres undefined)	.	-	.	-	-
CCOc1ccc(-c2cc(C)[n+](CCN3CCOCC3)c(-c3ccc(OCC)cc3)c2)cc1	?	-	-	-82.5	?
Cc1cccc(-c2nc(CCNC(=O)c3ccc(Br)o3)cs2)c1	.	.	-	-	-
COc1cc(/C(C)=N/N2CCN(c3ccccc3OC)CC2)ccc1O	.	-	.	-	-
CCOc1ccc(CCN2C(=O)C(=O)N([C@@H](Cc3ccccc3)CN3CCC[C@H]3CN3C(=O)C(=O)NC[C@@H]3Cc3ccccc3)C[C@@H]2Cc2ccc(O)cc2)cc1	.	.	.	?	-
O=C(/C=C/c1ccc([N+](=O)[O-])s1)N1CCCCC1	8.9µM	?	?	?	-
COc1ccccc1Nc1nc(Cl)nc(Nc2ccccc2OC)n1	-	13µM	-	-	?
CN(NC(=O)c1ccccc1F)c1ncccc1[N+](=O)[O-]	.	-	.	-	-
CCc1nnc(NC(=O)CSc2nc3c([nH]c4ccccc43)c(=O)n2-c2ccc(Cl)cc2)s1	.	.	7.94µM	-	-
CC(=O)NC(C)c1cc(Cl)c2cccnc2c1O (centres undefined)	.	.	.	-96	-
CO[C@H]1[C@H](NC(=O)c2cccs2)c2ccccc2C12CCN(Cc1cccn1-c1cccnc1)CC2	.	.	.	.	-
COc1ccc(CN2C(=O)C(CC(C)C)Nc3ncnc(N4CCN(c5ccccc5)CC4)c32)cc1 (centres undefined)	.	?	.	-	-
